Test results taken from ChEMBL document CHEMBL1157539, “Thousands of chemical starting points for antimalarial lead identification” (Nature, 2010).
In all, about 13,000 compounds were measured (“IFI”: median about 4, highest 2% from about 17 on). The sample holds the highest values, similar compounds and a random draw of the others, so the mix is not that of the screen.

Experiment: GSK_TCMDC: Inhibition Frequency Index (IFI). The number of non-kinase HTS assays where a compound showed > 50 % inhibition, expressed as a percentage of the number of such assays in which the compound was tested
Assay type: functional

Row | SMILES | IFI
1 | O=C1CCCN1CCCNCc1cccc(-c2cccc(-c3nc4cc(F)ccc4[nH]3)c2)c1 | 4.85%
2 | O=C(CCc1c[nH]cn1)Nc1ccc(-c2ccc(-c3nc4ccccc4[nH]3)cc2)cc1 | 3.51%
3 | NCC1CCCN1Cc1cccc(-c2cccc(-c3nc4cc(F)ccc4[nH]3)c2)c1 (configuration not stated) | 5%
4 | N#Cc1cccc(NC(=O)Nc2ccc(-c3cccc(-c4nc5cc(F)ccc5[nH]4)c3)cc2)c1 | 4.04%
5 | Cc1ccc(C)c(NC(=O)CC2C(=O)N(c3ccccc3)C(=S)N2Cc2ccco2)c1 (configuration not stated) | 0.76%
6 | Cc1cc(-c2cc(Cl)ccc2Cl)no1 | 0%
7 | CCCCOc1ccc(-c2nc3ccccc3[nH]2)cc1 | 2.14%
8 | Cc1ccc(-n2c(Sc3ncnc4sccc34)nnc2N2CCCC2)cc1 | 6.06%
9 | O=C(Nc1ccc(C(=O)Nc2ccc(C3=NCCN3)cc2)cc1)Nc1ccc(C2=NCCN2)cc1 | 5.84%
10 | CCN(CCCN1CCCCC1)c1cc(C)nc(Nc2ccc(C)cc2)n1 | 2.56%
11 | CN(C)CCCNCc1ccc(-c2ccc(F)c(Cl)c2)o1 | 6.94%
12 | Nc1nc(O)c2c(n1)CCc1c(Br)cccc1-2 | 2.31%
13 | Cc1ccc(NC(=N)Nc2ncccc2OCc2c(F)cccc2Cl)cc1 | 22%
14 | COc1ccc2c(c1CNCCCCCCNCc1c(OC)ccc3c1CCCC3)CCCC2 | 11.9%
15 | CCOC(=O)c1ccc(NC(=O)N[C@H]2CCN(CCCCCNC(=O)/C=C/c3ccc(Cl)c(Cl)c3)C2)cc1 | 7.91%
16 | CSc1ccc2ccccc2c1CCNCCCCNCCc1c(SC)ccc2ccccc12 | 17%
17 | Cc1cc(N[C@@H](Cc2ccccc2)C(=O)NCCc2ccccc2)nc(NCCOc2ccccc2)n1 | 7.5%
18 | N#Cc1ccc(N2CCN(Cc3ccc(-c4ccc(-c5nc6cc(C(F)(F)F)ccc6[nH]5)cc4)cc3)CC2)nc1 | 3.96%
19 | CCCCNS(=O)(=O)c1ccc(NC(=O)c2cc([N+](=O)[O-])ccc2Cl)cc1 | 5.17%

Row | SMILES | IFI
20 | NC[C@H](CC1CCCCC1)NC(=O)c1ccc(-c2ccnc3[nH]ccc23)s1 | 22.2%
21 | CCCCCCN(CCCCCC)CC(O)c1c(OC)ccc2ccccc12 (configuration not stated) | 5.93%
22 | CN1CCN(CC2(Nc3nccc(NCc4ccc(Cl)cc4Cl)n3)CCCCC2)CC1 | 35.7%
23 | CCN(CC)CCCC(C)Nc1c(-c2ccc(OC)cc2)cnc2ccccc12 (configuration not stated) | 0%
24 | CC(C)(C)CCN1CCC(NC(=O)c2ccc(-c3cccc(C(F)(F)F)c3)s2)CC1 | 15.8%
25 | Oc1c(C(Nc2ccccn2)c2ccco2)cc(Cl)c2cccnc12 (configuration not stated) | 22.6%
26 | CCOc1ccc(CNCCCCCCNCc2ccc(OCC)c3ccccc23)c2ccccc12 | 15.4%
27 | O=C(Nc1cccc(-c2cccc(-c3nc4cc(C(F)(F)F)ccc4[nH]3)c2)c1)c1cccnc1 | 4.59%
28 | Cc1c(Cn2nc(Cl)c(N3CCNCC3)cc2=O)cccc1NC(=O)Nc1ccc(-c2ccccc2)cc1 | 10.8%
29 | O=C(Nc1cccc(C(F)(F)F)c1)Nc1ccc(Cl)c(Cl)c1 | 16.1%
30 | C=CC(C)C1OC(=O)c2cc(OC)cc(OC)c21 (configuration not stated) | 27%
31 | COc1cc(C)cc(CN2CCC(Cc3ccccc3)CC2)c1O | 0.84%
32 | O=C(Nc1ccc(F)c(C(F)(F)F)c1)N[C@H]1CCN(CCCCCNC(=O)C2CC2c2ccc(Cl)c(Cl)c2)C1 (some centres not stated) | 15.9%
33 | O=C(Nc1ccc(SC(F)(F)F)cc1)Nc1ccnc2ccccc12 | 9.29%
34 | Cc1ccoc1C(=O)Nc1cccc(-c2cccc(-c3nc4cc(C(F)(F)F)ccc4[nH]3)c2)c1 | 6.48%
35 | Cc1cc(=NN=Cc2ccccc2F)c2cc(F)ccc2[nH]1 | 0%
36 | CC(C)(C)OC(=O)N[C@@H](Cc1ccccc1)C(=O)Nc1cccc(-c2cccc(NC(=O)[C@H](Cc3ccccc3)NC(=O)OC(C)(C)C)c2)c1 | 0.72%
37 | Fc1ccc(NC(S)=NN=Cc2ccccn2)cc1 | 7.48%
38 | CCCCNc1nc(NCCCC)c2c(C)c(Cc3ccccc3)c(NCCCC)nc2n1 | 16.1%

Row | SMILES | IFI
39 | Cc1ccc(CNC(=O)[C@H](Cc2ccccc2)Nc2ccnc(NCC3CCCCC3)n2)cc1 | 11.1%
40 | COc1cc2nc(C)nc(Nc3ccc(Cc4ccccc4)cc3)c2cc1OC | 6.35%
41 | CN(C)CCN(C)Cc1ccc(-c2ccc3c(Nc4ccc(F)cc4Cl)ccnc3c2)o1 | 9.86%
42 | CC(C)c1ccc(CN2CCC(NC(=O)c3ccc(-c4cccc(F)c4)s3)CC2)cc1 | 17.2%
43 | O=C(CCc1c[nH]cn1)Nc1ccc(-c2ccc(-c3nc4cc(F)ccc4[nH]3)cc2)cc1 | 6.48%
44 | CN(C)CCOc1ccc2c(=O)cc(CCc3cccc(F)c3F)n(CC(=O)N(C)Cc3ccc(-c4ccc(C(F)(F)F)cc4)cc3)c2c1 | 2.92%
45 | Nc1nc(Nc2cccc(O)c2)nc2ccccc12 | 5.04%
46 | CCOc1c(CCNCCCCNCCc2ccc3ccccc3c2OCC)ccc2ccccc12 | 18.4%
47 | CCCCCCSc1nnc(COc2cccc3ccccc23)n1-c1ccc(OC)cc1 | 5.43%
48 | COc1ccc(CCNc2nc(NCc3ccccc3)c3cc(OC)c(OC)cc3n2)cc1OC | 5.84%
49 | Cc1cccc(Nc2nccc(NCC(O)c3cccc(C(F)(F)F)c3)n2)c1 (configuration not stated) | 14.3%
50 | Oc1ccc2ccccc2c1CNCCC1CCCCC1 | 2.96%
51 | CCn1c(C(C)C)cc2c3c(N)nc(N)nc3ccc21 | 2.88%
52 | O=[N+]([O-])c1ccc(/C=N/O)nc1 | 23.4%
53 | COc1ccc(Nc2nccc(-c3ccc4c(-c5ccsc5)cnc(N)c4c3)n2)cc1 | 2.13%
54 | Cc1cccc2nc(-c3cccc(-c4cccc(NC(=O)c5csnn5)c4)c3)[nH]c12 | 2.7%
55 | Cc1cccc2nc(-c3ccc(-c4ccc(CN5CC(C)OC(C)C5)cc4)cc3)[nH]c12 (configuration not stated) | 6.94%
56 | Clc1cc(Br)ccc1-c1ccc(CNCC2CCNCC2)o1 | 26.3%
57 | Cc1noc(C)c1-c1cccc(CNCc2cccc(-c3cccc(-c4nc5ccccc5[nH]4)c3)c2)c1 | 3.92%
